# Test results: ChEMBL document CHEMBL3988442, “University of Dundee, Small-Polar-MMV Screening Library” (2021)
# Out of some 48,000 compounds screened, about 13,000 (27%) showed an effect of 50% or more. The list shows a part of the results.
# System: Wolbachia pipientis
# Assay: Anti-Wolbachia Cell-Based Screen
# Assay type: functional
# Parameters: scale not given: in the data most compounds retested in dose-response had high values
# Settings: 5 µM
row,Structure (SMILES),Percent Effect
1,O=C(O)c1cc(-c2cccnc2)cc(S(=O)(=O)N2CCCCCC2)c1,-2.874%
2,COc1ccc(Nc2ccc(C#N)cn2)cc1N1CCCC1=O,-10.87%
3,COCCN1CCCC(O)(CN2CCN(c3ncccc3C)CC2)C1=O (configuration not stated),-16.41%
4,CCCn1ccnc1CN1CCCC1c1ccccn1 (configuration not stated),6.189%
5,CN(C)C(=O)CO[C@H]1CN(Cc2cccc(F)c2)[C@@H]2CCCO[C@H]12.O=C(O)C(F)(F)F,5.103%
6,CCOc1ccc2nc(CN3CCOC(CN)C3)ccc2c1 (configuration not stated),8.772%
7,Cc1ccc(C(=O)Nc2nnc(C(C)C)s2)c(-n2cnnn2)c1C,110.4%
8,Cc1cccnc1CNCC1(O)CCCN(Cc2ccc(F)cc2)C1=O (configuration not stated),9.379%
9,Cc1ccc(C(=O)N2CCc3ncc(Cn4cccn4)n3CC2)o1,95.36%
10,O=C1CCNc2ncc(-c3cccc(Cl)c3)cc2CN1C1CC1,104.4%
11,COc1ccccc1OC1CN(Cc2ccc(C(=O)O)cc2)C1,-24.62%
12,CS(=O)(=O)c1ccc(OCCNCc2cccc(O)c2)cc1,-6.003%
13,CN(Cc1nccs1)c1nc(-c2ccccn2)nc2c1CCNCC2,-16.23%
14,CC(NC(=O)C1CCN(C(C)C)CC1)c1nncn1C1CCCC1 (configuration not stated),-21.33%
15,O=C1N(Cc2ccc(F)c(F)c2)CCCC12CCN(C1CCCCC1)C2 (configuration not stated),-2.682%
16,Cc1cc(F)ccc1CN1CCC(O)(CN2CCCCC2)C1 (configuration not stated),-5.371%
17,CSCc1noc(C2CCC(=O)N(CCCN3CCCC3=O)C2)n1 (configuration not stated),-15.49%
18,CC(c1ccc(F)c(F)c1)N1CCN(Cc2nccn2C)CC1 (configuration not stated),-0.152%
19,O=C(O)C(F)(F)F.O=C([C@@H]1CCO[C@@H]2CCN(CCc3ccccc3)C[C@@H]21)N1CCCC1,117.3%
20,Cc1cc(C(C)NC(=O)N2CCC(n3cncn3)CC2)c(C)s1 (configuration not stated),2.137%
21,Cn1cc(CN2CCCCC2c2ccc(-c3cnn(C)c3)nc2)cn1 (configuration not stated),49.11%

row,Structure (SMILES),Percent Effect
1,CCCN1C[C@H]2CC[C@@H]1CN(C(=O)c1ccc(N(C)CCO)cc1)C2,-0.2946%
2,CC(C)NCC1OCCc2cn(C)nc21.O=C(O)C(F)(F)F (configuration not stated),25.68%
3,Cc1n[nH]c(C)c1C1CCCN1C(=O)c1coc(Br)c1 (configuration not stated),4.835%
4,Cn1ccnc1CN1CCC2(CC1)CC(NC(=O)c1ccccn1)CO2.O=C(O)C(F)(F)F (configuration not stated),-5.802%
5,CC(C)N(C)CC(=O)N1CCCC(c2ccc(C(=O)O)cc2)C1 (configuration not stated),-10.1%
6,CS(=O)(=O)CC(=O)N1C[C@@H]2CN(Cc3ccoc3)CCO[C@@H]2C1,-2.254%
7,Cc1cnccc1CNCc1ccc(OC23CCCN(CC2)C3)cc1 (configuration not stated),106.9%
8,CCN(CC)C(=O)c1c(Cl)cnn1CC,102.5%
9,CCC(=O)N1CCC2(C=C(C(=O)N(C)C)c3ccccc32)CC1,99.74%
10,O=C(CCc1ccco1)N1CCC(Nc2cccnn2)CC1,108.6%
11,O=C(NCCN1CCC(c2cccs2)CC1)c1ccccc1C(F)(F)F,6.812%
12,CC(C)N(C)Cc1cnc2n1CCN(C(=O)Cc1cccs1)C2C.O=C(O)C(F)(F)F (configuration not stated),0.7731%
13,O=C(O)C(F)(F)F.O=C(O)C(F)(F)F.c1cnc(N2CCOCC3(CCCN(CC4CC4)C3)C2)cn1 (configuration not stated),-18.67%
14,O=C(N[C@]12CC1CN(C(=O)c1ccco1)C2)c1cccc(F)c1 (some centres not stated),-50.8%
15,CCCC(NC(=O)c1cc(C)n(C2CC2)c1C)c1nnn[nH]1 (configuration not stated),4.085%
16,CCCN(CC1COc2ccccc2O1)C(=O)CCn1cncn1 (configuration not stated),-2.229%
17,COc1cc(N2CCC3(CC2)CCN(c2cccnc2)C3=O)ncn1.O=C(O)C(F)(F)F,-8.044%
18,CCCN1CCN(C(=O)Cn2nc(C(F)(F)F)c(Br)c2C2CC2)CC1,112.9%
19,NC(=O)CSc1ccccc1NCc1nc(C2CC2)no1,-3.279%
20,CCCn1cc(-c2ccnc(NC3CCc4ccccc4C3)n2)c(C)n1 (configuration not stated),0.5444%
21,NC(=O)C1CCN(CC(=O)N2CCCC2c2ccsc2)CC1 (configuration not stated),-14.97%

row,Structure (SMILES),Percent Effect
1,CC(NC1CCN(CCS(C)(=O)=O)CC1)c1ccc(Cl)cc1 (configuration not stated),-9.034%
2,CCCc1nc(C)c(C(=O)NCCn2ccnc2)s1,-2.524%
3,CCN(CCC#N)Cn1ncc2cn(-c3ccccc3)nc2c1=O,15.78%
4,O=C(c1ccc2c(c1)OCCCO2)N1CCCCC1C1OCCO1 (configuration not stated),-8.172%
5,CCc1noc(CC)c1CNC(=O)Nc1cccc([S+](C)[O-])c1 (configuration not stated),-9.563%
6,CN1CCN(Cc2cn3c(n2)CN(C2CCOCC2)CC3)CC1.O=C(O)C(F)(F)F.O=C(O)C(F)(F)F.O=C(O)C(F)(F)F,107%
7,CC(c1cccnc1)N1CCN(CCO)CC1 (configuration not stated),9.024%
8,CCNc1ncc(C(=O)N(C)Cc2nc3cc(Cl)ccc3[nH]2)cn1,4.323%
9,COc1ccccc1OC1(C(=O)O)CCN(c2ncnc(C)c2C)CC1,-46.26%
10,CS(=O)(=O)c1ccc(CN2CCCCC2c2ccc(F)cc2)cc1 (configuration not stated),14.88%
11,COc1ccccc1OCC(=O)NS(=O)(=O)c1ccccc1F,-1.762%
12,CCn1nnc2c1C(COCCN(C)C)CN(Cc1ccco1)C2.O=C(O)C(F)(F)F.O=C(O)C(F)(F)F (configuration not stated),92.71%
13,Cn1cnc(S(=O)(=O)NCC2(O)CCOc3ccccc32)c1 (configuration not stated),-16.89%
14,CN(C(=O)CCc1cccs1)C1CCCN(C2Cc3ccccc3C2)C1 (configuration not stated),-51.14%
15,COCc1nc(C(=O)N2CCCC(n3ccnc3C)C2)cs1 (configuration not stated),95.68%
16,N#Cc1c(Cl)nsc1N1CCN(CC2CCCCC2)CC1,3.475%
17,CCn1cnnc1C1CCN(C(=O)c2cccc(OC)c2OC)CC1,96.27%
18,COc1c(CNC2CCOc3c(F)cccc32)c(C)nn1C (configuration not stated),-5.109%
19,O=C(NC1(c2cccc(F)c2)CCOCC1)c1ccoc1,-9.671%
20,COCc1csc(NC(=O)NCc2ccccn2)n1,11.42%
